Source: PubChem BioAssay
Mm-Cpn inhibitor = Inhibitors of TCP-1 ring complex (TRiC) of Methanococcus maripaludis (MmCpn): qHTS. AID 504842, 2011. 0.031% of 330,000 active. Potency, µM (doses to about 76.9 µM), for the others: top-dose activity, negative = inhibition, usual class: inhibitors. purified Mm-Cpn ATPase, ADP Transcreener TR-FRET; note: potency is the fitted concentration of half-maximal effect; % is set by controls: 0 for no effect and ±100 for the full control effect; nearly all actives have a fitted effect of over 80% in size
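Purified archaeal Mm-CPN (25nM final) preincubated 10 min at 37degC with compound, then 10uM ATP for 30 min at 37degC; ADP measured by HTRF Transcreener TR-FRET; buffer 30 mM TRIS pH 7.4, 100mM KCl, 5mM MgCl2, 1mM DTT.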
Apoferritin bind = qHTS Assay for Identification of Novel General Anesthetics. Ferritin light chain (Equus caballus), P02791. apoferritin/1-aminoanthracene competitive binding, fluorescence. Potency, µM (doses to about 77.5 µM), for inactives: top-dose activity change, negative = displacement, most hits filed as inhibitors. 0.074% of 350,000 active; note: potency is the fitted concentration of half-maximal effect; % is set by controls: 0 for no effect and ±100 for the full control effect; nearly all actives have a fitted effect of over 20% in size
Target sequence (P02791 2-175 limits assumed): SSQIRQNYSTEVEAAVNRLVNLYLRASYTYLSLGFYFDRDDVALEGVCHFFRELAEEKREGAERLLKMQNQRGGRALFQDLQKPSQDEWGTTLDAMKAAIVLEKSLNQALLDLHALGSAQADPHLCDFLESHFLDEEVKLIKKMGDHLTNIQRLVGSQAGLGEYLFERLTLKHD
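Concentration-response curves derived by four-parameter Hill fitting of normalized fluorescence, where compounds displaced 1-AMA from 10 uM horse apoferritin following a brief 10 min room-temperature incubation; propofol titration acted as positive control.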
CCT modulator = High-Throughput Screening for Modulators of Cytosolic Chaperonin Activity. AID 651819, 2012. 0.3% of 360,000 active. activity change, % (test concentration not listed), hits read low. purified chaperonin ATPase assay, HTRF ADP detection, 30 min; in the data active = activity change below about -30%; note: % is set by controls: 0 for no effect and ±100 for the full control effect
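Enzyme 40 or 20 nM (batch-dependent) in Tris pH 7.4/KCl/MgCl2/DTT; cpd 76 uM single point; ATP 10 uM; 30 min 37 °C; Transcreener ADP HTRF detection, 30 min RT; ratio 665/615.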
AT treatment = qHTS Assay for Identifying a Potential Treatment of Ataxia-Telangiectasia; Potency, µM (top dose mostly 57.5 µM), without a hit: top-dose activation, actives largely listed as activators; 0.19% of 320,000 active; F2112 A-T fibroblasts, KAP-1 phosphorylation AlphaLISA; neocarzinostatin DNA damage 30 min before lysis; AID 485349, 2010; note: potency is the fitted concentration of half-maximal effect; % of control where 0% means no effect; nearly all actives have a fitted effect of over 45% in size
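hTERT-immortalized A-T patient fibroblasts (F2112), 500 cells/well in OPTI-MEM, 1% FBS, got compounds for 60 min, then NCS for 30 min at 37C. Lysates were then assayed for phospho-KAP-1 by AlphaLISA (anti-pKAP1 donor, anti-KAP1 acceptor beads), 6 hr at 25C.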
* = called active by the depositor; ? = inconclusive; / = not tested or not shown; [ ] = dose if it differs, or a comment. Hits are enriched below; roughly 0.47% of the tested compounds scored in any of these assays. Unless noted, calls come from the whole dose curve; as a rule, active = well fitted curve in the direction sought with a large enough effect; inconclusive = small, poorly fitted or top-dose-only effect, or another doubt; inactive = no such curve, though single readings can be large; an effect the other way counts as inactive or inconclusive.

SMILES	Mm-Cpn inhibitor	Apoferritin bind	CCT modulator	AT treatment
Cc1oc2c(c(C)cc3oc(=O)c(CC(=O)NCC(=O)NCC(=O)O)c(C)c32)c1C	-16%	112%	/	5.6µM*
COc1ccc(C)cc1Nc1nc2c(S(=O)(=O)c3cccc(Cl)c3)nnn2c2ccsc12	/	-5%	/	/
Cc1cc(NC(=O)CS(=O)(=O)c2ccc(F)cc2)no1	2%	/	3	-19%
Cc1ccc(-n2nnnc2CNC(=O)c2ccccc2)cc1C	/	4%	/	/
COc1ccccc1C(=O)NCc1nc2cccnc2n1Cc1ccc(F)cc1	/	-16%	/	/
N=c1n(CC(=O)c2ccc(Br)cc2)c2ccccc2n1Cc1ccccc1	-5%	/	-1	22µM*
CCOc1ccccc1N1CC(C(=O)N(Cc2nnc(-c3ccccc3Cl)o2)C2CC2)CC1=O (stereo unspecified)	0%	/	-36*	8%
CC(=O)N1CCN(c2c(F)c(F)c(C(F)(F)F)c(F)c2F)CC1	0%	-18%	-38*	4%
O=C(Nc1cccc(Cl)c1)c1csc(-c2ccccc2)n1	?	-3%	-2	32µM*
O=S(=O)(Nc1c(S(=O)(=O)c2ccccc2)c2nc3ccccc3nc2n1C1CCCCC1)c1ccccc1	0%	4%	2	8%
CCN(CCN(C)C)C(=O)Cn1ncc2c([nH]c3ccc(C)cc32)c1=O	/	-4%	/	/
CN(C)c1ccc(C(=O)N2CCNC(=O)C2CC(=O)Nc2ccc(F)cc2)cc1 (stereo unspecified)	-1%	-2%	2	-1%
COc1cc(O)c2c(c1)OC(c1ccc(O)cc1)CC2=O (stereo unspecified)	/	?	-1	40µM*
COc1ccc(C2CC(c3cccs3)=NN2C(=O)CSc2nc(=O)n3ccc(C)cc3n2)cc1 (stereo unspecified)	?	/	-46*	-8%
CCOC(=O)C1=C(C)N(c2ccc(OC)cc2)C(=O)/C1=C\c1ccc(O)c(OCC)c1	1%	-22%	-2	13µM*
CCOC(=O)Cn1c(-c2cccnc2Cl)nc2cc(Cl)c(Cl)cc21	-2%	-8%	1	-5%
Nc1ncnc2c1ncn2CCOc1ccccc1	1%	0%	-31*	1%
COc1ccc(N(CCC#N)C(=O)/C(C#N)=C\c2cccs2)cc1	-3%	-5%	2	3.2µM*
C#CCn1c2ccccc2c2nc3ccccc3nc21	0%	1%	-2	-7%
CC(C)(CO)NC(=O)c1ccc2c(c1)C(=O)c1ccccc1-2	-2%	2%	-7	0.71µM*
COc1ccccc1CNc1nc2c(S(=O)(=O)c3ccccc3)nnn2c2ccc(Cl)cc12	/	-13%	/	/
CC1(C)CC(=O)C(CS(=O)(=O)c2ccccc2)=C(O)C1	0%	32µM*	-2	5%
NC(=S)NNC(=O)COc1ccccc1O	-1%	-9%	-2	16µM*
O=C(CN1C(=O)C2C3C=CC(C3)C2C1=O)NCCc1ccccc1 (stereo unspecified)	?	1%	-51*	0%
Cc1ccccc1C(=O)NN1C(=O)CSC1=S	-19%	-2%	-1	-4%
SMILES	Mm-Cpn inhibitor	Apoferritin bind	CCT modulator	AT treatment
Cc1ccc(Sc2c(C)nn(C(=O)COc3ccccc3Br)c2C)cc1	/	6.3µM*	/	/
CCc1nn(CC(=O)NC(C)C)c(=O)c2cc3cc(F)ccc3n12	/	-5%	/	/
O=C(Nc1noc2ccccc12)c1ccc(F)cc1	/	-7%	/	/
CCNC(=O)COc1ccc(/C=C2\COc3ccccc3C2=O)cc1OC	-2%	-10%	-2	25µM*
CCOC(=O)N1CCN(c2nc(N(c3ccccc3)c3ccccc3)nc(-n3ccnc3)n2)CC1	1%	1%	/	10µM*
C=CCn1c(=S)[nH]c2scc(-c3cccs3)c2c1=O	50µM*	-6%	1	1%
Cc1ccc(S(=O)(=O)N2CCCc3cc(NS(=O)(=O)c4ccc(C)c(C)c4)ccc32)cc1	/	46%	/	/
Nc1ncnc2c1nc(N1CCCCC1)n2[C@@H]1O[C@@H]2COP(=O)(O)O[C@H]2[C@H]1O	/	-7%	/	/
CCOc1ccccc1CNC(=O)CCCn1nc(C)c2sc3ccccc3c2c1=O	/	4%	/	/
Cc1ccc(C)c(NS(=O)(=O)c2cc3c(cc2Cl)NC(=O)CO3)c1	/	-8%	/	/
COC(=O)[C@@]1(C)C=C[C@@H](Cc2ccccc2)N1C	/	-21%	/	/
O=S(=O)(c1ccccc1)N1N=C(c2cccs2)CC1c1ccc(F)cc1 (stereo unspecified)	-1%	-12%	-1	5%
Cc1cccc(C(P(=O)(c2ccccc2)c2ccccc2)P(=O)(c2ccccc2)c2ccccc2)n1	0%	5%	-1	-1%
Cc1ccc(C(=O)Nc2sc3c(c2C(=O)O)CCCC3)o1	1%	3%	-2	-10%
CC(C)(C)C(=O)COc1ccccc1[N+](=O)[O-]	2%	?	-48*	3%
COc1ccc(C(=O)Nc2ccnn2C2CCN(Cc3ccccn3)CC2)cc1	-1%	-10%	-35*	0%
CCCCN(CCCC)C(=S)N/N=C/c1c(C)[nH]n(-c2ccccc2)c1=O	2%	-21%	-89*	-3%
Cc1nc2ccccc2c(=O)n1/N=C/c1ccc(O)cc1	2%	-15%	0	-6%
CCSc1nc2ccccc2n1CC(N)=O	2%	3%	-2	-2%
Clc1ccccc1-c1nnc(-c2cccnc2)o1	-3%	-8%	-40*	3%
CCOC(=O)CCN1C(=O)[C@H]2[C@H]3[C@H](O)[C@H](O)C/C(=N/OCC(C)C)[C@@H]3CC[C@@H]2C1=O	/	-7%[15.3 µM]	/	/
NC(=O)c1ccccc1N/C=C/C(=O)c1ccco1	-3%	-3%	-60*	-2%
COc1ccc(C2C(=O)N(C3CCCCCC3)CC(=O)N2Cc2ccc(C)cc2)cc1OC (stereo unspecified)	/	3%	/	/
O=C(NCCN1CCOCC1)c1c(O)nc2ccccn2c1=O	-2%	7%	-72*	14%
COc1ccc(C)cc1Nc1c2c(nc3ccccc13)CCC2	0%	-14%	-34*	?
SMILES	Mm-Cpn inhibitor	Apoferritin bind	CCT modulator	AT treatment
O=C(c1ccccc1)n1nc(-c2ccccc2)nc1NCc1ccco1	3%	-15%	-1	2%
O=C(NNC(=S)NC1CCCCC1)c1cccs1	2%	-14%	-2	10%
COc1ccc(CNc2ncncc2-c2ccccc2Cl)c(OC)c1	/	-14%	/	/
COc1ccc2c(c1)cc(C(=O)N[C@H](C(=O)N1CCC(C(=O)O)CC1)C(C)C)n2C	-6%	4%	-2	7.1µM*
Cc1noc(C)c1COc1ccccc1C(=O)N1CCN(S(=O)(=O)c2cccc(Cl)c2)CC1	0%	/	-1	-8%
COc1cc(NC(C)=O)c2ncccc2c1NC(C)=O	0%	3%	0	35µM*
CC1(C)COC(/C=C/c2cccc([N+](=O)[O-])c2)=N1	-3%	?	-39*	10%[11.5 µM]
COc1ccccc1CNC(=O)Cn1nc(C)n2cccc2c1=O	/	48%	/	/
Cc1ccc2c(c1)Sc1ccccc1CC2=O	-1%	?	-3	40µM*
